Source: PubChem BioAssay AID602314 (ICCB-Longwood Screening Facility, Harvard Medical School, 2012)
Out of some 84,000 compounds screened, about 110 (0.13%) were called active. Shown is part of a subset that was picked to be rich in actives. Unmarked numbers belong to inactive results. Rule as the data show it: active = inhibition above about 30% (passing the limit was not always enough); inactive = the rest.

These molecules were tested on MgrA (MarR family transcriptional regulator), Staphylococcus aureus Newman (assay: modulators of MgrA DNA binding – biochemical, S. aureus Newman, fluorescence polarization, primary screen (AID 602314;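 also: 0% = protein plus DNA without compound and 100% = DNA alone without protein; higher means less MgrA bound to DNA so lower polarization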)). Settings: stronger effect = higher value, concentration not given here.

| SMILES | inhibition |
| --- | --- |
| O=c1oc(Nc2ccc(C(F)(F)F)cc2)nc2ccccc12 | 0.2% |
| Cc1ccc2cc(C#N)c(SCC(=O)Nc3ccccc3)nc2c1 | -0.85% |
| NC(=O)c1ccccc1N=Cc1ccc2ccccc2c1 | -2.2% |
| C=CCn1cnc2c(c1=O)c1nc3ccccc3nc1n2-c1cccc(Br)c1 | 2.4% |
| CSc1noc(-c2ccc(C(C)(C)C)cc2)c1C#N | 4.25% |
| COC(=O)c1sc(-c2ccc(Cl)cc2)cc1NC(=O)c1ccc2nsnc2c1 | -0.8% |
| NC(=O)c1sccc1NS(=O)(=O)c1ccc(Cl)c(Cl)c1 | 2.05% |
| C=CCC1NC(C)(C)Cc2ccccc21 (stereo unspecified) | -0.25% |
| Cc1ccc(NC2SC(=O)NC2=O)cc1 (stereo unspecified) | 1.7% |
| CCOc1ccc(NC(=O)c2cc(-c3ccc(OC)c(OC)c3)nc3ccccc23)c([N+](=O)[O-])c1 | -1.4% |
| CN(Cc1ccccc1)C(=O)c1cccc(-c2nnc(-c3ccccc3)o2)c1 | 1.3% |
| CC/C(=N\OC(=O)c1cccs1)c1ccc(-c2ccccc2F)cc1 | 4.4% |
| COc1cc(C)nc(NN)n1 | 2.8% |
| COc1cccc(C(=O)Nc2ccccc2Cl)c1 | -5.8% |
| FC(F)(F)c1cccc(CSc2ncn[nH]2)c1 | -0.7% |
| CCN(CC)S(=O)(=O)c1cc2c3c(c1)c(C)cc(=O)n3CCC2 | 0.85% |
| Cc1[nH]ncc1-c1ccccc1 | -1.4% |
| CCN(CC)C(=O)Cc1cc(OC)c(OC)cc1Br | 3.35% |
| COc1ccccc1NC(=O)C1CC(=O)N(CCc2ccccc2)C(=Nc2ccccc2)S1 (stereo unspecified) | 0.9% |
| C=CCSc1nc2c(c(=O)[nH]c(=O)n2C)n1C/C=C(\C)Cl | 3% |
| COc1ccc(C(=O)COC2=C(C#N)C3(CCCC3)C(C#N)C(=S)N2)cc1OC (stereo unspecified) | -1.5% |
| CSC(=Nc1ccccc1F)Nc1ccccc1F | -2.5% |
| CC1(C)CC(CC#N)(c2ccccc2)CCO1 (stereo unspecified) | -1.15% |
| O=C(O)c1ccccc1Cc1cccs1 | -3.8% |
| Cc1ccc(-c2nn(CCC(=O)Nc3cccc(C(F)(F)F)c3)c(=O)c3ccccc23)cc1 | 0.65% |
| COc1ccc2[nH]c(=O)c(CN(Cc3ccc(C)cc3)C(C)=O)cc2c1 | 3.85% |

| SMILES | inhibition |
| --- | --- |
| COc1cccc2c1NC(c1cccc(Cl)c1Cl)C1CC=CC21 (stereo unspecified) | -1.1% |
| COC(=O)C1=C(C)NC2=C(C(=O)CC(c3ccc(Cl)cc3)C2)C1c1ccc(OC(C)=O)c(OC)c1 (stereo unspecified) | -2.1% |
| C=CCNC(=O)c1ccc2nc(-c3ccco3)c(-c3ccco3)nc2c1 | 59.2% (active) |
| CC1OC(O[C@H]2/C=C/C=C/C=C/C=C/C=C/C=C/C=C/[C@H](C)[C@@H](O)[C@@H](C)[C@H](C)OC(=O)CC(O)CC(O)CCC(O)C(O)CC(O)CC3(O)C[C@H](O)C(C(=O)O)C(C2)O3)C(O)[C@H](N)C1O (stereo partly specified) | 2.9% |
| O=C(NN=c1c(=O)c2ccccc2c1=O)c1ccncc1 | 1.9% |
| O=C(O)C1CCCCC1C(=O)Nc1ccc2[nH]c(=S)sc2c1 (stereo unspecified) | 6.3% |
| CC(C)=CC(=O)Nc1nc2ccc(C)cc2s1 | 5.35% |
| CCSc1nnc2c(n1)OC(c1cccc(OC)c1)Nc1ccccc1-2 (stereo unspecified) | -1.3% |
| O=[N+]([O-])c1ccc(Oc2cccc(Cl)c2)nc1 | -0.6% |
| CCCN(CCC)S(=O)(=O)c1cccc2c(N)cccc12 | -2.2% |
| CCOC(=O)C1=C(C)N(C)C(C)=C(C(=O)OCC)C1c1ccccc1F | -0.1% |
| Cc1ccc(-c2nn(CCC(=O)NCCN3CCOCC3)c(=O)c3ccccc23)cc1 | 0.2% |
| CC[n+]1c(C)n(-c2ccccc2)c2ccc(N)cc21 | 1.45% |
| O=C(CCSc1ccc(Cl)cc1)Nc1ccc(F)c(F)c1F | 0.15% |
| O=C(O)CNC(=O)c1ccc(Cl)c(Cl)c1 | -1.25% |
| c1ccc2c(c1)CCN2c1nc2ccccc2n2cnnc12 | 0.25% |
| Cc1ccccc1CNCc1cccs1 | -3.4% |
| O=C(Nc1ccccc1C(=O)N1CCCC1)Oc1ccccc1 | -0.95% |
| CC(C)(C)c1ccc(NC(=O)COC(=O)c2ccc(F)cc2F)cc1 | 4.8% |
| N=Cc1c(O)n(-c2ccccc2)c2ccccc12 | 4.8% |
| Cc1cccc(CN2C(=O)CSc3nc(C)cc(C)c32)c1 | -0.45% |
| CC(C)C(=O)N=C1SC2CS(=O)(=O)CC2N1CCc1ccccc1 (stereo unspecified) | 0.45% |
| CC(C)(C)c1c[n+](-c2ccccc2)c2n1CCS2 | 0.1% |
| Cc1cccc(OCC(=O)N2CCc3ccccc32)c1 | 0.6% |
| CN(C(=O)c1cc2nc(-c3ccco3)cc(C(F)(F)F)n2n1)c1ccc(OC(F)(F)F)cc1 | -0.95% |
